According to the supplement of paper PMC12636033:
± gives the standard deviation of the averaged measurements. Over roughly 33,000 sequences, “E-score (rank enrichment, -0.5 to 0.5)” has its median near -0.0075; the highest 2% begin near 0.23. The list comes from a sample in which the highest values are over-represented; it also holds similar and randomly drawn sequences.

system: WT Max(13-93) synthetic (M65Nle); assay: PBM 8-mer E-score (E-score (rank enrichment, -0.5 to 0.5)); higher = stronger preferential binding
Protocol: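 Protein binding microarray (universal PBM chip covering all 10-mers in fixed probe flanks) with chemically synthesized human Max(13-93) bHLH-LZ analogs (not full-length Max) bearing noncanonical residues (hArg, Tha, Aib, Nle at 65) and aromatic Cys staples. Read-out per 8-mer (and its reverse complement): E-score (rank-based enrichment, -0.5 to 0.5) and Z-score of median probe intensity.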

| Sequence | PBM 8-mer E-score |
| --- | --- |
| ATGGAACC | -0.166 ± 0.054 |
| AACAGATT | -0.0422 ± 0.079 |
| CCACGCGA | 0.0546 ± 0.083 |
| CGTACACG | 0.257 ± 0.018 |
| CACATTCA | 0.111 ± 0.11 |
| CTTAAGTC | 0.0284 ± 0.017 |
| CAGGTTCC | -0.228 ± 0.077 |
| CAACAAGA | 0.0122 ± 0.26 |
| CATACATC | 0.135 ± 0.022 |
| GAGCATAA | 0.0772 ± 0.044 |
| CCTCGATA | -0.157 ± 0.014 |
| CCGTTCAC | -0.15 ± 0.0062 |
| CCGTGCCA | -0.0364 ± 0.14 |
| ATGTGCGC | 0.1696 ± 0.00066 |
| AACGCATC | 0.0593 ± 0.014 |
| ACCCACGT | 0.359 ± 0.02 |
| CATAATGA | 0.172 ± 0.059 |
| ACAAAACG | 0.152 ± 0.068 |
| ATGTGTTG | 0.247 ± 0.035 |
| ACATCGCC | 0.0533 ± 0.012 |
| ATAAAGCA | 0.264 ± 0.046 |
| ACCAGACA | -0.0218 ± 0.036 |
| CCATGTCA | -0.0624 ± 0.05 |
| CCGCACAA | -0.0967 ± 0.091 |
| ATAATCAC | 0.04 ± 0.043 |

| Sequence | PBM 8-mer E-score |
| --- | --- |
| TCGTGTAA | 0.1 ± 0.05 |
| GACATATA | 0.0052 ± 0.075 |
| ATTAAACG | 0.255 ± 0.023 |
| ACGCCAGC | -0.269 ± 0.085 |
| CATGGTCC | 0.0038 ± 0.074 |
| AAAATTTT | 0.273 ± 0.034 |
| CCGCAATC | -0.0997 ± 0.03 |
| CAATGTGG | 0.133 ± 0.072 |
| CGCGACAC | 0.045 ± 0.063 |
| ACATGTAC | 0.29 ± 0.009 |
| TGTAAACA | 0.237 ± 0.079 |
| ACAATACC | 0.249 ± 0.069 |
| AGTGCGTG | 0.0848 ± 0.032 |
| ATTTTGCC | -0.00751 ± 0.0085 |
| CACGTAGC | 0.0038 ± 0.017 |
| ACATGCAA | 0.185 ± 0.073 |
| TACGATAA | 0.194 ± 0.094 |
| CCTACTGA | 0.0748 ± 0.039 |
| AAACATGA | 0.187 ± 0.041 |
| ACACGCGC | 0.259 ± 0.026 |
| CGCGGAAA | -0.0276 ± 0.059 |
| ATTAATTG | 0.128 ± 0.089 |
| ATATGTTG | 0.0792 ± 0.065 |
| AGCACGCG | 0.258 ± 0.035 |
| ATTATATA | 0.125 ± 0.052 |

| Sequence | PBM 8-mer E-score |
| --- | --- |
| ACATTGTG | 0.26 ± 0.054 |
| ATTAATGC | 0.0772 ± 0.086 |
| ATATATGG | 0.244 ± 0.055 |
| ACCATACA | 0.0446 ± 0.2 |
| CCATGGTC | 0.0328 ± 0.1 |
| ACTATATA | 0.274 ± 0.0075 |
| ATATATAG | 0.182 ± 0.041 |
| CACCGCGA | -0.226 ± 0.025 |
| CAAAAATA | 0.185 ± 0.02 |
| AATGCTTA | 0.194 ± 0.036 |
| GTCTCTAA | -0.108 ± 0.17 |
| ATGTTTTG | 0.24 ± 0.066 |
| AACAATTG | 0.128 ± 0.05 |
| CAGAGAAC | -0.0299 ± 0.06 |
| CTGGTCCA | -0.128 ± 0.094 |
| AGCATTAA | 0.173 ± 0.078 |
| TCGGGAGA | -0.0551 ± 0.06 |
| CCTTTAGC | -0.065 ± 0.16 |
| AATCCTGG | -0.171 ± 0.16 |
| CTTGTAGA | -0.146 ± 0.15 |
| AAACGTGA | 0.146 ± 0.13 |
| ATATAACC | 0.0791 ± 0.029 |
| CGTTCGTA | 0.0244 ± 0.0097 |
| CTGATTTA | 0.0789 ± 0.0019 |
| GTGCTGGA | -0.0429 ± 0.077 |

| Sequence | PBM 8-mer E-score |
| --- | --- |
| ATAACAAT | 0.168 ± 0.0023 |
| AGATAATG | 0.241 ± 0.012 |
| CCATGTTC | -0.00628 ± 0.14 |
| AACACGTG | 0.4954 ± 0.001 |
| ACGTGATG | 0.281 ± 0.036 |
| AACCTCGG | -0.285 ± 0.089 |
| ATTACTAG | -0.00575 ± 0.14 |
| GATTAGAA | 0.131 ± 0.017 |
| GCATGTTA | 0.266 ± 0.075 |
| GAGGATGC | -0.0499 ± 0.029 |
| CATGGGGG | 0.0813 ± 0.1 |
| TATATACA | 0.0403 ± 0.021 |
| CCGAATCG | -0.0138 ± 0.033 |
| CTTAATTC | 0.258 ± 0.0064 |
| ACTTAAAC | 0.0371 ± 0.073 |
| CATCATTA | 0.238 ± 0.034 |
| ACTGCAAT | -0.0126 ± 0.077 |
| CAAAAGGC | -0.00832 ± 0.029 |
| AGCATGCT | 0.165 ± 0.028 |
| TATCATGA | 0.272 ± 0.0036 |
| AAAGGCAA | 0.225 ± 0.019 |
| AATGCATG | 0.257 ± 0.054 |
| ACAGGAGA | 0.0713 ± 0.014 |
| CCCGCCCA | 0.183 ± 0.043 |
| ATATGTAC | 0.0738 ± 0.0056 |

| Sequence | PBM 8-mer E-score |
| --- | --- |
| GACACAAA | 0.24 ± 0.048 |
| GTATGTTA | 0.164 ± 0.091 |
| AGCCCCCC | -0.14 ± 0.14 |
| GATGTGCC | -0.0199 ± 0.084 |
| CTGTGTAA | -0.00451 ± 0.0057 |
| AGACAACT | 0.0555 ± 0.044 |
| AATAAACC | 0.197 ± 0.028 |
| CTGGTGAA | -0.0735 ± 0.0064 |
| AAGCACGA | 0.125 ± 0.0091 |
| GTATTTTA | 0.0179 ± 0.13 |
| ACCCACGA | -0.0551 ± 0.047 |
| CATGATGG | -0.0865 ± 0.045 |
| CAATCCAG | 0.0833 ± 0.0029 |
| CCCTCCCC | 0.171 ± 0.15 |
| AATGCTAG | -0.0447 ± 0.064 |
| ACCTGTCT | 0.0145 ± 0.064 |
| CTAAATAA | 0.119 ± 0.1 |
| ACACTAGG | -0.0884 ± 0.012 |
| GCGTGTAA | 0.18 ± 0.091 |
| CTGCCCCC | -0.128 ± 0.089 |
| AACGAGCG | -0.0104 ± 0.028 |
| ATGTGTAG | 0.25 ± 0.041 |
| AACAATAT | 0.252 ± 0.089 |
| ATGCAACC | 0.244 ± 0.066 |
| GACCATGC | 0.27 ± 0.043 |

| Sequence | PBM 8-mer E-score |
| --- | --- |
| ACGTGCCG | 0.206 ± 0.029 |
| CTGTGCAC | -0.091 ± 0.017 |
| CACGTGCG | 0.48552 ± 0.00018 |
| GAGAGCTA | 0.1 ± 0.073 |
| ATATTATA | 0.309 ± 0.018 |
| AGCCTAGG | -0.0541 ± 0.089 |
| ATATAAAA | 0.257 ± 0.14 |
| TGTCTAAA | 0.127 ± 0.015 |
| AACGTGTC | 0.189 ± 0.014 |
| GTATTAAA | 0.188 ± 0.077 |
| CTTACTAC | 0.08987 ± 0.00056 |
| GTAATGTA | 0.0754 ± 0.18 |
| ACTATATC | 0.21 ± 0.015 |
| ATAAAGTC | 0.258 ± 0.062 |
| CGTATACA | 0.105 ± 0.07 |
| TATAAAAA | 0.258 ± 0.13 |
| ATTAATAA | 0.195 ± 0.023 |
| GGATGGAC | 0.106 ± 0.062 |
| ATATGGTA | 0.241 ± 0.069 |
| ACAAAATG | 0.3408 ± 0.0015 |
| CAAACACC | 0.118 ± 0.15 |
| CCGCTTCG | -0.0665 ± 0.16 |
| CTATGATA | -0.00697 ± 0.0076 |
| ACACGCAT | 0.159 ± 0.043 |
| CAAATCAA | 0.245 ± 0.008 |

| Sequence | PBM 8-mer E-score |
| --- | --- |
| ACATATAG | 0.0953 ± 0.059 |
| AAAACAAC | -0.0511 ± 0.034 |
| CCGTGCCC | -0.132 ± 0.18 |
| AACGAAGC | -0.00685 ± 0.13 |
| CGTCGGGA | -0.106 ± 0.096 |
| GTGCATCA | 0.0702 ± 0.089 |
| ATCACGTC | 0.167 ± 0.0029 |
| TAGGCATA | 0.0815 ± 0.076 |
| CCGACCGC | -0.0589 ± 0.088 |
| GACGTAAA | 0.0324 ± 0.088 |
| TCGCTGAA | -0.0377 ± 0.086 |
| GGTTATCA | 0.232 ± 0.078 |
| ATATTTTA | 0.271 ± 0.033 |
| AGAAACTC | -0.0484 ± 0.078 |
| AAAGCAAT | 0.0889 ± 0.03 |
| GATGGCAA | 0.158 ± 0.091 |
| CCACGCGC | 0.152 ± 0.035 |
| ATGACCTC | 0.0149 ± 0.085 |
| AAGTGGAT | -0.0604 ± 0.074 |
| AGCGTGCA | 0.285 ± 0.03 |
| AACGGTAC | 0.0818 ± 0.035 |
| ACCTAATG | 0.00028 ± 0.0032 |
